Records with an inconclusive call do not appear. Calls of active or inactive are those of the source. The call rests on the fitted dose curve; in most records, active means well fitted cell-killing curve with a large enough effect; inconclusive means small, poorly fitted or top-dose-only effect, or effect the other way; inactive means flat fitted curve, though single readings scatter.
What was measured:
Assay in all cases: Primary qHTS to identify gynecologic anti-cancer compounds using libraries of approved drugs and bioactive compounds (AID 1345084); further: nearly all actives have a fitted effect of over 55% in size
Details in all cases: Gynecologic cancer cell panel viability, ATPlite luminescence, 48 h; series mostly up to 57.5 µM
[1] = system: OV90
Summary of the method: (§1)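 Five-point cytotoxicity, 48 h drug exposure at 37 C, 5% CO2, on cells seeded 16 h beforehand. ATP content read by ATPlite luminescence.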

[2] = system: PA-1
Summary of the method: as §1

[3] = system: SKOV3
Summary of the method: as §1

[4] = system: Tov-21-G
Summary of the method: as §1

[5] = system: Tov112D
Summary of the method: as §1
On the % scale 0 is the no-effect control and ±100 the full control effect.

C=C1[C@H](OC(C)=O)[C@H]2[C@@H](OC(C)=O)[C@](C)(OC(C)=O)C[C@]2(OC(C)=O)C(=O)[C@H](C)/C=C/C(C)(C)C(=O)[C@H](OC(=O)C(C)CC)[C@H]1OC(C)=O (stereo not given in full)
inactive: Potency [1] | Potency [2] | Potency [3] | Potency [4] | Potency [5]

COC(=O)C[C@H]1C(C)(C)[C@H](OC(C)=O)C2CC3=C4CC(=O)O[C@@H](c5ccoc5)[C@]4(C)CCC3[C@@]1(C)C2=O (stereo not given in full)
inactive: Potency [1] | Potency [2] | Potency [3] | Potency [4] | Potency [5]

C[C@@H]1O[C@@H](O[C@H]2[C@H](O[C@H]3[C@H](O)[C@@H](C(=O)O)O[C@@H](O[C@H]4CC[C@@]5(C)C(CC[C@]6(C)C5CC[C@]57OC[C@@]8(CCC(C)(C)CC85)[C@H](O)C[C@]76C)C4(C)C)[C@@H]3O[C@@H]3O[C@H](CO)[C@@H](O[C@@H]4OC[C@@H](O)[C@H](O)[C@H]4O)[C@H](O)[C@H]3O)O[C@H](CO)[C@H](O)[C@@H]2O)[C@H](O)[C@H](O)[C@H]1O (stereo not given in full)
inactive: activity change, negative = cytotoxicity [1] -19.1% [at 6.55 µM] | activity change, negative = cytotoxicity [2] 5.43% [at 6.55 µM] | activity change, negative = cytotoxicity [3] 0% [at 6.55 µM] | activity change, negative = cytotoxicity [4] -4.6% [at 6.55 µM] | activity change, negative = cytotoxicity [5] 10.2% [at 6.55 µM]

Cc1noc(-c2ccc(-c3ccc(CC(=O)O)cc3)cc2)c1NC(=O)O[C@H](C)c1ccccc1
inactive: Potency [1] | Potency [2] | Potency [3] | Potency [4] | Potency [5]

C[C@@H]1CC[C@]2(C(=O)OC3OC(CO)C(O)C(O)C3O)CC[C@]3(C)C(=CCC4[C@@]5(C)CC[C@H](O)[C@](C)(C(=O)O)C5CC[C@]43C)C2[C@]1(C)O (stereo not given in full)
inactive: Potency [1] | Potency [2] | Potency [3] | Potency [4] | Potency [5]
